Test results as given in PubChem BioAssay (NCATS).
Records with an inconclusive call do not appear. Unless noted, the call rests on the fitted dose curve; in most records, active means well fitted curve in either direction with a large enough effect (not every such curve was filed as active); inconclusive means small, poorly fitted or top-dose-only effect, or another doubt; inactive means flat fitted curve, though single readings scatter.

Tests used:
[1] = AP1 Signaling Pathway (AID 357); settings: ME-180 AP-1-bla reporter, EGF-induced, beta-lactamase ratio, 5 h; at 17.2 µM (top of the series) unless noted; further: on the % scale 0 is the no-effect control and ±100 the full control effect
Summary of the method: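 ME-180 cells with beta-lactamase reporter under AP-1 response element, stimulated with EC50 EGF; compounds tested in titration series, 5 h at 37 °C. CCF4 substrate added 2.5 h at room temperature; 460/530 nm emission ratio gave %activity and AC50.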

[2] = Stat Signaling Pathway (AID 446); settings: ME-180 SIE beta-lactamase reporter, IL-6 stimulated, 5 h; at 17.2 µM (top of the series) unless noted;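 further: ME-180 cervical cancer cells given 40 pM IL-6 alongside compound; SIE-controlled beta-lactamase reporter measured as 460/530 nm FRET emission ratio; on the % scale 0 is the no-effect control and ±100 the full control effect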
Summary of the method: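 ME-180 cells carrying a SIE-driven beta-lactamase reporter are stimulated with 40 pM IL-6 for 5 h at 37C in the presence of compound. The 460/530 nm FRET substrate ratio is read after 2.5 h at RT. Data are normalised to 300 pM IL-6 and to 125 nM JAK inhibitor controls.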

[3] = biological target: Glucocorticoid receptor (Homo sapiens) (UniProt P04150); assay: GR-GFP Redistribution (AID 450;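 active means compounds whose dose series gives a full or clear partial fitted curve of increased nuclear translocation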; further: potency means the concentration at half of the fitted maximal effect)
Glucocorticoid receptor (Homo sapiens), sequence (P04150 whole entry, looked up): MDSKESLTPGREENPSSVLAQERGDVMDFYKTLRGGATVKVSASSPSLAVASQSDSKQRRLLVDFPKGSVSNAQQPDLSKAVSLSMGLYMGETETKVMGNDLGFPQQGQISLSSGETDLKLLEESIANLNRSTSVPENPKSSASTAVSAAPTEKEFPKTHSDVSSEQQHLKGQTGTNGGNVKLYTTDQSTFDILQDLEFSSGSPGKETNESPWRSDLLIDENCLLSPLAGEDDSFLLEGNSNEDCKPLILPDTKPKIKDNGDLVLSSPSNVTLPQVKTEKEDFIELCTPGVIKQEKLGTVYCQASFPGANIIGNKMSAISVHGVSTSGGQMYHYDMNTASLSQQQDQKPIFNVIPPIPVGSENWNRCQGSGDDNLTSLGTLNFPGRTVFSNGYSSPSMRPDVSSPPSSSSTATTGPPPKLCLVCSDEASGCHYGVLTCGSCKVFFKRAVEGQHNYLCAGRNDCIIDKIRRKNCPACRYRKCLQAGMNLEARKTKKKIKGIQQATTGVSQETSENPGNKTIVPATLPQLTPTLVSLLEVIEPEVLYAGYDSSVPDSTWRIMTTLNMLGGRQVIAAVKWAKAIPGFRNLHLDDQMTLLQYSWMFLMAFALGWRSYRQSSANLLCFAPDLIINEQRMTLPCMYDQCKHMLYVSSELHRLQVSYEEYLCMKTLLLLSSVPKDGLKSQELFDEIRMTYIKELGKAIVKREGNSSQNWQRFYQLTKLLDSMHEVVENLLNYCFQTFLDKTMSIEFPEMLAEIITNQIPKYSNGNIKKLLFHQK

CCOc1ccc(C2C=C(c3ccccc3)Nc3ncnn32)cc1 (centres undefined)
inactive: activity change, negative = inhibition [1] -28.8% | activity, negative = inhibition [2] -2.5% | Potency [3] > 20.6 µM

Cc1ccc(N2C(=O)CC(N(O)C3CC(=O)N(c4ccc(C)cc4)C3=O)C2=O)cc1 (centres undefined)
inactive: activity change, negative = inhibition [1] -20.5% | activity, negative = inhibition [2] -25.3% | Potency [3] > 20.6 µM

CCCCc1cc(=O)oc2c(CN(C)C)c(O)c(Cl)cc12
inactive: activity change, negative = inhibition [1] -6.67% | activity, negative = inhibition [2] 14.1% | Potency [3] > 20.6 µM

O=C(O)CCCCCCC1C(=O)NC(=O)N1CCC(O)C1CCCCC1 (centres undefined)
inactive: activity change, negative = inhibition [1] -4.54% | activity, negative = inhibition [2] 14.6% | Potency [3] > 20.6 µM

COc1ccc(CCn2c(=N)c(C(=O)NCc3ccco3)cc3c(=O)n4ccccc4nc32)cc1OC
inactive: activity change, negative = inhibition [1] -14.6% | activity, negative = inhibition [2] -2.08% | Potency [3] > 20.6 µM

CCCc1cc(NCCCCO)n2c(nc3ccccc32)c1C#N
inactive: activity change, negative = inhibition [1] -18.6% | activity, negative = inhibition [2] -4.18% | Potency [3] > 20.6 µM

CC(C)c1nc(NCCN2CCOCC2)c(C#N)c2c1COC(C)(C)C2
inactive: activity change, negative = inhibition [1] -27% | activity, negative = inhibition [2] -1.06% | Potency [3] > 20.6 µM

CCCCCCCCCCCCCCCC(O)C(N)CO (centres undefined)
inactive: activity change, negative = inhibition [1] -23.5% | activity, negative = inhibition [2] 7.16% | Potency [3] > 20.6 µM

CC(C)Cc1nc(N2CCCCC2)c(C#N)c2c1CCC2
inactive: activity change, negative = inhibition [1] 28.8% | activity, negative = inhibition [2] 9.01% | Potency [3] > 20.6 µM

CC(C)CSc1nc(N2CCOCC2)c2c(c1C#N)CC(C)(C)SC2
inactive: activity change, negative = inhibition [1] -7.32% | activity, negative = inhibition [2] 2.55% | Potency [3] > 20.6 µM

COC(=O)CN(c1nc(C)c(Br)c(OC)n1)S(=O)(=O)c1ccc(C)cc1
inactive: activity change, negative = inhibition [1] -6.01% | activity, negative = inhibition [2] 7.73% | Potency [3] > 20.6 µM

CCCc1cc(Nc2c(C)n(C)n(-c3ccccc3)c2=O)n2c(nc3ccccc32)c1C#N
inactive: activity change, negative = inhibition [1] -3.24% | activity, negative = inhibition [2] 0.163% | Potency [3] > 20.6 µM

CCC1(C)Cc2c(sc3c2c(=O)n(C)c2nnc(SCc4ccccc4)n32)CO1 (centres undefined)
inactive: activity change, negative = inhibition [1] -2.66% | activity, negative = inhibition [2] 1.36% | Potency [3] > 20.6 µM

CC(=O)Nc1cc2c(cc1Br)OCCO2
inactive: activity change, negative = inhibition [1] 0.764% | activity, negative = inhibition [2] -0.829% | Potency [3] > 20.6 µM

CC1(C)Cc2c(C#N)c(SCCOc3ccccc3)nc(N3CCOCC3)c2CO1
inactive: activity change, negative = inhibition [1] -5.93% | activity, negative = inhibition [2] -22.3% | Potency [3] > 20.6 µM

COc1ccc(Nc2oc(-c3cccs3)nc2C#N)cc1
inactive: activity change, negative = inhibition [1] -23.7% | activity, negative = inhibition [2] -1.34% | Potency [3] > 20.6 µM

CCCCSc1nnc2n(CCc3ccccc3)c(=O)c3c4c(sc3n12)COC(C)(C)C4
inactive: activity change, negative = inhibition [1] -9.1% | activity, negative = inhibition [2] -12.7% | Potency [3] > 20.6 µM

Cc1ccc2c(c1)[C@@H]1CN(C)CC[C@@H]1N2S(=O)(=O)c1ccc(F)cc1
inactive: activity change, negative = inhibition [1] 12.8% | activity, negative = inhibition [2] 5.84% | Potency [3] > 20.6 µM

COc1cc2[nH]c3c(=O)n(CCN(C(C)C)C(C)C)cnc3c2cc1OC
inactive: activity change, negative = inhibition [1] -1.5% | activity, negative = inhibition [2] 6.66% | Potency [3] > 20.6 µM

Cc1cccn2c(=O)c3cc(C(N)=S)c(=N)n(CCCOC(C)C)c3nc12
inactive: activity change, negative = inhibition [1] -0.111% | activity, negative = inhibition [2] 13.3% | Potency [3] > 20.6 µM

CC(NC(=O)Nc1ncccn1)(C(F)(F)F)C(F)(F)F
inactive: activity change, negative = inhibition [1] 1.93% | activity, negative = inhibition [2] -5.56% | Potency [3] > 20.6 µM

N#Cc1c(N)n(CCOC(=O)c2cccc(Br)c2)c2nc3ccccc3nc12
inactive: activity change, negative = inhibition [1] -0.25% | activity, negative = inhibition [2] 16.2% | Potency [3] > 20.6 µM

CC1(C)Cc2c(C#N)c(OCC(=O)c3ccccc3)nc(-c3ccoc3)c2CO1
inactive: activity change, negative = inhibition [1] 20.6% | activity, negative = inhibition [2] 12.9% | Potency [3] > 20.6 µM

CCOc1ccc(C2=Nn3c(nnc3-c3ccccn3)SC2)cc1
inactive: activity change, negative = inhibition [1] -11.7% | activity, negative = inhibition [2] 3.43% | Potency [3] > 20.6 µM

CCOP(=O)(c1ccccc1)c1nc(-c2ccccc2C)oc1N1CCCCC1 (centres undefined)
inactive: activity change, negative = inhibition [1] -1.96% | activity, negative = inhibition [2] 0.694% | Potency [3] > 20.6 µM

N#CC(C(=O)NC1CCCCC1)c1nc2ccccc2nc1N1CCN(c2ccccc2F)CC1 (centres undefined)
inactive: activity change, negative = inhibition [1] -12.2% | activity, negative = inhibition [2] -5.87% | Potency [3] > 20.6 µM

C=CCNc1nc(N2CCCCC2)c(C#N)c2c1CN(Cc1ccccc1)CC2
inactive: activity change, negative = inhibition [1] 1.37% | activity, negative = inhibition [2] -3.92% | Potency [3] > 20.6 µM

CCCCOC(=O)C(C)c1c(C)[nH]c(=S)[nH]c1=O (centres undefined)
inactive: activity change, negative = inhibition [1] 7.17% | activity, negative = inhibition [2] -3.5% | Potency [3] > 20.6 µM

Clc1ccc(-n2ncc3c(NCc4cccs4)ncnc32)cc1
inactive: activity change, negative = inhibition [1] 13.8% | activity, negative = inhibition [2] -14.7% | Potency [3] > 20.6 µM

CN1C2C=C3C(C#N)=C(N)C(C#N)(C#N)[C@@H](c4ccsc4)[C@@H]3C1CC2 (some centres undefined)
inactive: activity change, negative = inhibition [1] 20.1% | activity, negative = inhibition [2] 3.71% | Potency [3] > 20.6 µM

c1coc(-c2nnc3sc(Cc4cccs4)nn23)c1
inactive: activity change, negative = inhibition [1] -15.4% | activity, negative = inhibition [2] -17.3% | Potency [3] > 20.6 µM

CCOc1ccc(N2C(=O)CC(N)C2=O)cc1 (centres undefined)
inactive: activity change, negative = inhibition [1] -19.2% | activity, negative = inhibition [2] -5.4% | Potency [3] > 20.6 µM

CCN(CC)c1ccc(C2Nc3cccc4cccc(c34)N2)c(O)c1
inactive: activity change, negative = inhibition [1] -17.3% | activity, negative = inhibition [2] -17.7% | Potency [3] > 20.6 µM

Cc1cccc(OCCN2CSC(=S)N(C)C2)c1
inactive: activity change, negative = inhibition [1] -16.7% | activity, negative = inhibition [2] -7.42% | Potency [3] > 20.6 µM

CCCCOc1ccc(C(=O)OC2CC(C)N(C)CC2C)cc1 (centres undefined)
inactive: activity change, negative = inhibition [1] 5.59% | activity, negative = inhibition [2] 1.35% | Potency [3] > 20.6 µM

Cc1c(C)c2cc(Cl)c(O)c(CN3CCCCC3)c2oc1=O
inactive: activity change, negative = inhibition [1] 17.2% | activity, negative = inhibition [2] 2.68% | Potency [3] > 20.6 µM

Cn1c(NCc2ccccc2)nc2c1c(=O)n(Cc1ccccc1)c(=O)n2C
inactive: activity change, negative = inhibition [1] -27.4% | activity, negative = inhibition [2] -21.1% | Potency [3] > 20.6 µM

COc1ccc(Cn2c(=O)c3c(nc(NCCO)n3C)n(C)c2=O)cc1
inactive: activity change, negative = inhibition [1] 1.13% | activity, negative = inhibition [2] -24.4% | Potency [3] > 20.6 µM

Cn1c(=O)c2c(nc(SCCN3CCCCC3)n2Cc2ccc(Cl)cc2)n(C)c1=O
inactive: activity change, negative = inhibition [1] 11.2% | activity, negative = inhibition [2] -9.94% | Potency [3] > 20.6 µM

CCn1cc(C(=O)NCCCN(C)C)c(=O)c2cc(F)c(N3CCN(C)CC3)cc21
inactive: activity change, negative = inhibition [1] -0.851% | activity, negative = inhibition [2] 3.71% | Potency [3] > 20.6 µM

Brc1ccc(-c2cnc3n2CCCC3)cc1
inactive: activity change, negative = inhibition [1] 1.22% | activity, negative = inhibition [2] 16.1% | Potency [3] > 20.6 µM

Cc1c(N=Cc2c(O)n(C3CCCCC3)c(=O)[nH]c2=O)c(=O)n(-c2ccccc2)n1C
inactive: activity change, negative = inhibition [1] -6.37% | activity, negative = inhibition [2] -1.79% | Potency [3] > 20.6 µM

CC(C)Sc1nc(N2CCCC2)c2c(c1C#N)CC(C)(C)OC2
inactive: activity change, negative = inhibition [1] -10.5% | activity, negative = inhibition [2] -9.04% | Potency [3] > 20.6 µM

O=c1[nH]c(CN2CCCCC2)nc2c1C1(CCCC1)Cc1ccccc1-2
inactive: activity change, negative = inhibition [1] 14.5% | activity, negative = inhibition [2] -7.96% | Potency [3] > 20.6 µM

O=C(CSc1nc2ccccc2c(=O)n1CC1CCCCC1)N1CCOCC1
inactive: activity change, negative = inhibition [1] -23.4% | activity, negative = inhibition [2] -21.6% | Potency [3] > 20.6 µM

CCSc1nc2sc3c(c2c(=O)n1C1CCCCC1)CCN(C)C3
inactive: activity change, negative = inhibition [1] 4.46% | activity, negative = inhibition [2] 24.3% | Potency [3] > 20.6 µM

CCOC(=O)C1=C(CSc2nc3c(cc2C#N)CCC3)OC(N)=C(C#N)C1c1ccccc1 (centres undefined)
inactive: activity change, negative = inhibition [1] 0.107% | activity, negative = inhibition [2] -16.4% | Potency [3] > 20.6 µM

CCCCc1nc(NCC2CCCO2)c(C#N)c2c1COC(C)(C)C2 (centres undefined)
inactive: activity change, negative = inhibition [1] -26.3% | activity, negative = inhibition [2] 1.02% | Potency [3] > 20.6 µM

CCC1CCCCN1c1nc(-c2ccncc2)nc2ccccc12 (centres undefined)
inactive: activity change, negative = inhibition [1] -20.7% | activity, negative = inhibition [2] -2.48% | Potency [3] > 20.6 µM

O=C(NCCN1CCCCC1)/C(=N\O)c1ccccc1
inactive: activity change, negative = inhibition [1] -7.56% | activity, negative = inhibition [2] -1.14% | Potency [3] > 20.6 µM

CC1(C)Cc2c(c(N3CCCCC3)[nH]c(=S)c2C#N)CS1
inactive: activity change, negative = inhibition [1] 3.57% | activity, negative = inhibition [2] -3.22% | Potency [3] > 20.6 µM

C=CCn1c(SCC(=O)NC23CC4CC(CC(C4)C2)C3)nc(O)cc1=O
inactive: activity change, negative = inhibition [1] 8.04% | activity, negative = inhibition [2] -2.84% | Potency [3] > 20.6 µM

Cn1c(=O)c2c3c(sc2n2c(SCc4ccccc4)nnc12)CCCC3
inactive: activity change, negative = inhibition [1] -6.83% | activity, negative = inhibition [2] -27.8% | Potency [3] > 20.6 µM
